Measured values as given in PubChem BioAssay.
The source made the active and inactive calls.

Legend:
[1] = A549 cell viability effects, profiling panel, calcein-AM fluorescence, 48 h, basal (AID 1162); conditions: higher = more signal
[2] = adipocyte viability effects, profiling panel, cell-based, 3T3-L1 adipocytes, calcein-AM fluorescence, 48 h, basal (AID 1163); conditions: 3T3-L1 adipocytes viability, higher = more signal
[3] = HepG2 cell viability effects, profiling panel, calcein-AM fluorescence, 48 h, basal (AID 1164); conditions: higher = more signal
[4] = MM1S cell viability effects, profiling panel, calcein-AM fluorescence, 48 h, basal (AID 1165); conditions: higher = more signal;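 also: viability of MM1S multiple myeloma cells under basal unstimulated conditions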
[5] = basal RPMI8226 viability, no added stimulus, profiling panel, cell-based, calcein-AM fluorescence, 48 h, PK04 Diversity Set (AID 1166); conditions: RPMI8226 myeloma viability, higher = more signal;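 also: cells grown under basal conditions without added stimulus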
[6] = basal HepG2 mitochondrial membrane potential changes, profiling panel, cell-based, JC-1 fluorescence, 24 h, 100 nL compound (AID 1167); conditions: higher = more signal
[7] = basal 3T3-L1 adipocyte mitochondrial potential changes, profiling panel, cell-based, JC-1 fluorescence, 3T3-L1 adipocytes, 24 h, 100 nL compound (AID 1168); conditions: JC-1 mitochondrial fluorescence, higher = more signal, called active from +8 up or from −8 down
[8] = basal RPMI8226 mitochondrial membrane potential changes, profiling panel, cell-based, JC-1 fluorescence, 24 h, 100 nL compound (AID 1169); conditions: RPMI8226 myeloma, JC-1 mitochondrial potential fluorescence, higher = more signal
[9] = basal MM1S mitochondrial membrane potential changes, profiling panel, cell-based, JC-1 fluorescence, 24 h, 100 nL compound (AID 1170); conditions: higher = more signal
[10] = A549 lung cancer cell viability effects, profiling panel, resazurin fluorescence, 24 h, PK04 Diversity Set (AID 1171); conditions: higher = more signal, called active from +8 up or from −8 down
Also: test concentration not given here.

Row | Compound | z-score [1] | z-score [2] | z-score [3] | z-score [4] | z-score [5] | z-score [6] | z-score [7] | z-score [8] | z-score [9] | z-score [10]
1 | COC(=O)[C@@]1(Cc2ccc(F)cc2)[C@H]2c3cc(C(=O)N4CCCC4)n(Cc4ccc(C)c(F)c4F)c3C[C@H]2CN1C(=O)c1ccccc1 | -0.858 | -0.82 | 0.97 | -3.35 | -3.35 | 1.01 | -1.02 (inactive) | -0.59 | -1.38 | -0.718 (inactive)
2 | CCOC(=O)C[C@H]1[C@H](OC(=O)c2cc3ccccc3oc2=O)[C@@H](NC(=O)c2ccccc2)c2cc(OCCCO)ccc2N1C(=O)c1ccccc1 | 0.102 | 1.36 | -0.521 | -0.836 | -2.3 | 1.23 | 0.434 (inactive) | -0.954 | 0.185 | -0.238 (inactive)
3 | CC(C)NC(=O)[C@@]1(c2ccc([N+](=O)[O-])cc2)CC(=O)N(C2CCCCC2)[C@@H]1c1ccc(CO)cc1 | -0.68 | -0.773 | -0.297 | -0.0629 | -0.402 | 1.46 | 1.4 (inactive) | 0.172 | -0.123 | 1.38 (inactive)
4 | C=CC[C@@]1(C(=O)NCCCOC)N=C(c2ccc(OCCCO)cc2)O[C@@H]1c1ccccc1 | 0.689 | 0.457 | 0.83 | 0.611 | 0.751 | -0.166 | 1.21 (inactive) | -0.323 | 0.193 | -0.706 (inactive)
5 | COc1cc2c(cc1O)C(C1CC1)N(Cc1cccc(OC(F)(F)F)c1)CC2 (stereo not given) | -1.74 | 0.119 | -3.68 | -3.18 | -2.99 | -2.84 | -0.356 (inactive) | -0.686 | -2.61 | -1.05 (inactive)
6 | C=CCOC(=O)[C@@H]1[C@H]2C(=O)O[C@H](c3ccccc3)[C@H](c3ccccc3)N2[C@H](c2ccc(OCCOC(=O)[C@@H]3C[C@@H]4C(=O)N[C@@H](CCCC[N+](C)(C)C)C(=O)N4[C@@H]3c3ccc(O)cc3)cc2)[C@@]12C(=O)Nc1ccc(I)cc12 | -0.602 | 0.751 | -0.495 | -2.03 | -1.7 | -1.87 | -0.582 (inactive) | -0.657 | -1.1 | 0.0416 (inactive)
7 | [N-]=[N+]=Nc1ccccc1C[C@@]1(C(N)=O)N=C(c2ccc(OCCCO)cc2)O[C@@H]1c1ccccc1N=[N+]=[N-] | -1.53 | 1.08 | -0.727 | -1.68 | -4.08 | -1.11 | -1.35 (inactive) | -1.23 | -0.169 | -0.385 (inactive)
